Bioassay records: PubChem, several laboratories
ALR H2O2 inh – blocks human ALR sulfhydryl oxidase activity; purified ALR, DTT oxidation, H2O2 HRP-luminol luminescence; inhibition, % (concentration not given with the values); AID 485317; actives 3.8% (n = 290,000);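 active means mean replicate inhibition above about 79%, with every replicate also reaching it, limit read from the data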
Target sequence (P55789 whole entry, looked up): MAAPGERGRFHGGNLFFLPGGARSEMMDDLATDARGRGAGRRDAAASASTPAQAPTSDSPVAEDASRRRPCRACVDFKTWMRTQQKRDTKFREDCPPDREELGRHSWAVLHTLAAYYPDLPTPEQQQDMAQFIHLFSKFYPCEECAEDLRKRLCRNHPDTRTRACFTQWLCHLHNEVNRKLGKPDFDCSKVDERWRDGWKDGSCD
GRK2 aptamer HTS – inhibitors of human GRK2 displacing RNA aptamer | P25098 | bead flow cytometry, FAM-aptamer displacement from GRK2 | inhibition of aptamer binding, % at 10 µM | actives 0.59% (n = 330,000);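 active means inhibition of aptamer binding above 40%, roughly 3 SD of noise, on plates passing a quality check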;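 further: median bead fluorescence of bound FAM aptamer so fluorescent compounds give negative values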
Efflux pump inh – blocks antifungal efflux pumps in multiplex yeast assay; S. cerevisiae Candida pump triplex, Nile Red efflux; AID 485275; actives 0.44% (n = 330,000); inhibition, % at 10 µM;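 active means plate passing quality check with inhibition over a set limit, or well fluorescence over plate mean plus 4 SD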;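 further: Nile Red retained in pooled yeast measured as flow cytometry median fluorescence; 0% = buffer negative control and 100% = Enniatin B positive control; higher means more Nile Red kept so more efflux inhibition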
HDAC3 inh – blocks human histone deacetylase 3 | O15379 | recombinant HDAC3, fluorogenic peptide/trypsin coupled, fluorescence | inhibition, % at 8.3 µM | actives 0.15% (n = 320,000) | AID 2718; in the data active means inhibition above about 26%, passing the limit was not always enough
Target sequence (O15379 whole entry, looked up): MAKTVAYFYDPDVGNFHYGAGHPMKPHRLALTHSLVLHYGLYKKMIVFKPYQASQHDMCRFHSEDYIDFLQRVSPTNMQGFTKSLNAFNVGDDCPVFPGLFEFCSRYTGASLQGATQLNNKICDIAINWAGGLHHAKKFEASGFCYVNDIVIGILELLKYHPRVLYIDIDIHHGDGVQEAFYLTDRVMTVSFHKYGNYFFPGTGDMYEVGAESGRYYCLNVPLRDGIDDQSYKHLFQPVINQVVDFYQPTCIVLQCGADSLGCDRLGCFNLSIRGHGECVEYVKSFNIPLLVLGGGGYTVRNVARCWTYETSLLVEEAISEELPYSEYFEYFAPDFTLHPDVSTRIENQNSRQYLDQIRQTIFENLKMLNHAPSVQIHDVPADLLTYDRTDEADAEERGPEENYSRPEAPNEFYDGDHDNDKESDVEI
Rce1 inhib – inhibitors of yeast Ras-converting enzyme | AID 2563 | actives 0.27% (n = 290,000) | yeast membranes, quenched prenylated peptide cleavage fluorescence | calls only | Q03530;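 active means fall in fluorescence gain of 50% or more versus controls, with final raw signal at or below 3038400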;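 further: plate controls were neutral control wells for no effect and wells lacking membranes for full effect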
Rtt109 Vps75 – inhibitors of Candida albicans Rtt109/Vps75 histone acetyltransferase | Q5AAJ8 | purified Rtt109/Vps75, ThioGlo CoA-SH fluorescence, 4 h | inhibition, % at 34.9 µM | actives 0.16% (n = 330,000) | AID 540336;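 active means inhibition of at least 50% in every replicate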
Numbers without * were called inactive. Only some compounds are listed: those with a hit (about 4.5% of all), similar ones and a draw of the others.

What do the screens show for `CCOC(=O)c1ccc(C(=S)N2CCCC2)cc1`?
Rce1 inhib: inactive; Rtt109 Vps75: 6.1

What do the screens show for `CCOc1ccccc1NC(=O)c1ccc2nc[nH]c2c1`?
ALR H2O2 inh: 6.8; GRK2 aptamer HTS: 3.0; Efflux pump inh: 0.1; HDAC3 inh: -3.5; Rce1 inhib: inactive; Rtt109 Vps75: -15.9

How did CCOC(=O)CSc1nc2c(c(=O)[nH]c(=O)n2C)n1CCc1ccccc1 do in these assays?
ALR H2O2 inh: -10.2; GRK2 aptamer HTS: 1.0; Efflux pump inh: 0.0; HDAC3 inh: -70.1; Rce1 inhib: inactive; Rtt109 Vps75: 6.0

Results for CN(C)C(=O)c1c(-c2ccccc2)oc2ccc(O)cc12 ?
ALR H2O2 inh: 98.2*; GRK2 aptamer HTS: 2.0; Efflux pump inh: 0.0; HDAC3 inh: -1.3; Rce1 inhib: inactive; Rtt109 Vps75: -1.2

Results for Cc1ccccc1C(=O)N1CCN=C1SCc1ccc([N+](=O)[O-])cc1 ?
GRK2 aptamer HTS: 0.0; Efflux pump inh: -0.1; Rce1 inhib: inactive; Rtt109 Vps75: 17.7

What do the screens show for `Cc1ccsc1CNCC(O)c1ccccc1` (centres undefined)?
GRK2 aptamer HTS: 0.0; Efflux pump inh: 0.0; HDAC3 inh: 1.2; Rce1 inhib: inactive; Rtt109 Vps75: 17.3

How did CCOC(=O)N1CCN(Cc2ccc3ccccc3c2)CC1 do in these assays?
ALR H2O2 inh: -6.3; GRK2 aptamer HTS: 3.0; Efflux pump inh: 0.0; HDAC3 inh: -2.8; Rce1 inhib: inactive; Rtt109 Vps75: -0.9

How did COc1ccc(CCNC(=O)C(=O)NCc2ccc(Cl)cc2)cc1OC do in these assays?
ALR H2O2 inh: -2.1; GRK2 aptamer HTS: 2.0; Efflux pump inh: 0.3; HDAC3 inh: -4.4; Rce1 inhib: inactive; Rtt109 Vps75: 5.5

What do the screens show for `NNC(=O)Cn1c(COc2ccc(Cl)cc2)nc2ccccc21`?
ALR H2O2 inh: 6.2; GRK2 aptamer HTS: 1.0; Efflux pump inh: -0.3; HDAC3 inh: 3.0; Rce1 inhib: inactive; Rtt109 Vps75: -0.1

Results for COc1ccc(NC(=O)CN(C)C(=O)C(C)N2C(=O)c3ccccc3C2=O)cc1 (centres undefined) ?
GRK2 aptamer HTS: 0.0; Efflux pump inh: -0.1; Rce1 inhib: inactive; Rtt109 Vps75: -0.9

Results for CCC(C(=O)Nc1ccccc1N1CCCC1)c1ccccc1 (centres undefined) ?
ALR H2O2 inh: 97.9*; GRK2 aptamer HTS: 0.0; Efflux pump inh: -0.4; HDAC3 inh: 2.6; Rce1 inhib: inactive; Rtt109 Vps75: 2.2

Results for C/C(=N\NC(=O)c1ccoc1C)c1cccc2ccccc12 ?
ALR H2O2 inh: -4.6; GRK2 aptamer HTS: 5.0; Efflux pump inh: 0.0; HDAC3 inh: 0.0; Rce1 inhib: inactive; Rtt109 Vps75: 1.7

Results for Cc1ccc(-c2nc3ncccn3c2Nc2ccc3c(c2)OCO3)o1 ?
ALR H2O2 inh: 98.8*; GRK2 aptamer HTS: 0.0; Efflux pump inh: -0.1; HDAC3 inh: 11.4; Rce1 inhib: inactive; Rtt109 Vps75: -0.9

Results for N#Cc1c(N)c(C(=O)c2ccccc2)n2c1CCC2 ?
ALR H2O2 inh: 92.2*; GRK2 aptamer HTS: 11.0; Efflux pump inh: 0.2; HDAC3 inh: 0.0; Rce1 inhib: inactive; Rtt109 Vps75: -9.3

How did CC(=O)Nc1cccc(N=NN2CCCCC2)c1 do in these assays?
ALR H2O2 inh: 88.0*; GRK2 aptamer HTS: 2.0; Efflux pump inh: -0.2; HDAC3 inh: 7.2; Rce1 inhib: inactive; Rtt109 Vps75: 4.1

What do the screens show for `CN(CC(=O)Nc1sccc1C(N)=O)S(=O)(=O)c1ccc(Cl)cc1`?
ALR H2O2 inh: 27.7; GRK2 aptamer HTS: 1.0; Efflux pump inh: -0.1; HDAC3 inh: 3.3; Rtt109 Vps75: -6.0

What do the screens show for `Nc1c(-c2ccccc2)c(CSc2nc3ccccc3[nH]2)nn1-c1ccc(Cl)cc1`?
GRK2 aptamer HTS: 0.0; Efflux pump inh: 0.7; HDAC3 inh: 0.9; Rce1 inhib: inactive; Rtt109 Vps75: 9.7

Results for Cc1ccc(C(=O)NNC(=S)Nc2cccc(Cl)c2Cl)cc1[N+](=O)[O-] ?
ALR H2O2 inh: 97.5*; GRK2 aptamer HTS: 0.0; Efflux pump inh: 0.3; HDAC3 inh: 5.6; Rce1 inhib: inactive; Rtt109 Vps75: 13.2

How did O=S(Cc1ccccc1)Cc1ccccc1 do in these assays?
Rtt109 Vps75: -0.5

What do the screens show for `CSCCCNC(=S)Nc1ccc(N2CCOCC2)cc1N1CCOCC1`?
ALR H2O2 inh: 95.6*; GRK2 aptamer HTS: 1.0; Efflux pump inh: 0.0; HDAC3 inh: 0.8; Rce1 inhib: inactive; Rtt109 Vps75: -7.6

Results for COc1cc(/C=N/NC(=O)c2ccncc2)ccc1O ?
ALR H2O2 inh: 98.7*; GRK2 aptamer HTS: 0.0; Efflux pump inh: -0.1; HDAC3 inh: 16.5; Rce1 inhib: inactive; Rtt109 Vps75: -2.8

How did CCOC(=O)/C=C/C(=O)OCC(=O)Nc1c(Cl)cccc1Cl do in these assays?
ALR H2O2 inh: 14.8; GRK2 aptamer HTS: 0.0; Efflux pump inh: 0.1; HDAC3 inh: 4.6; Rce1 inhib: inactive; Rtt109 Vps75: 26.3

What do the screens show for `CCN(CC)c1ccc(NC(=O)CSc2ccsc2[N+](=O)[O-])c(C)c1`?
ALR H2O2 inh: 93.0*; GRK2 aptamer HTS: 3.0; Efflux pump inh: -0.1; HDAC3 inh: -4.3; Rce1 inhib: inactive; Rtt109 Vps75: 2.0

Results for CCC(C)[C@H](NC(=O)N1CC(=O)Nc2ccccc21)C(=O)Nc1nccs1 (some centres undefined) ?
ALR H2O2 inh: 3.7; GRK2 aptamer HTS: 4.0; Efflux pump inh: 0.1; HDAC3 inh: 6.7; Rce1 inhib: inactive; Rtt109 Vps75: -13.8

How did NC(=O)C1CCN(c2nc(-c3ccc4ccccc4c3)cs2)CC1 do in these assays?
ALR H2O2 inh: inconclusive; GRK2 aptamer HTS: 0.0; Efflux pump inh: 0.1; HDAC3 inh: 2.2; Rtt109 Vps75: -4.9

How did COc1ccc(-c2ccc(CO)o2)cc1N do in these assays?
ALR H2O2 inh: 98.8*; GRK2 aptamer HTS: 2.0; Efflux pump inh: -0.1; HDAC3 inh: -8.4; Rce1 inhib: inactive; Rtt109 Vps75: 14.6

What do the screens show for `CCOC(=O)C(Cc1c[nH]c2ccc([N+](=O)[O-])cc12)(NC(C)=O)C(=O)OCC`?
Rtt109 Vps75: -0.5

Results for CCNC(=O)N(C)C[C@H]1N[C@@](CC)(C(=O)OC)[C@H]2C(=O)N(C)C(=O)[C@@H]12 ?
ALR H2O2 inh: 0.9; GRK2 aptamer HTS: 0.0; Efflux pump inh: -0.3; HDAC3 inh: -2.2; Rtt109 Vps75: -10.0

How did O=S(=O)(NCc1ccccc1)c1cccc2nonc12 do in these assays?
ALR H2O2 inh: 98.9*; GRK2 aptamer HTS: 1.0; Efflux pump inh: 0.0; HDAC3 inh: 3.0; Rce1 inhib: inactive; Rtt109 Vps75: -7.3

How did CCC(C)(C)n1nnnc1CN1CCN(c2ccc(OC)cc2)CC1 do in these assays?
ALR H2O2 inh: 93.5*; GRK2 aptamer HTS: 1.0; Efflux pump inh: -0.1; HDAC3 inh: -2.7; Rce1 inhib: inactive; Rtt109 Vps75: -3.8

Results for Cc1cc2oc(=O)c(CC(=O)NCCCO)c(C)c2c2occ(C(C)(C)C)c12 ?
ALR H2O2 inh: -3.5; GRK2 aptamer HTS: 0.0; Efflux pump inh: -0.3; HDAC3 inh: -11.6; Rce1 inhib: inactive; Rtt109 Vps75: 13.2

How did COC(=O)CNc1c(-c2ccccc2)nc2ccc(Br)cn12 do in these assays?
ALR H2O2 inh: 98.7*; GRK2 aptamer HTS: 0.0; Efflux pump inh: -0.1; HDAC3 inh: -1.1
